M18AAP inhibitor – blocks P. falciparum M18 aspartyl aminopeptidase. recombinant PfM18AAP, H-Glu-NHMec fluorogenic cleavage. inhibition, % at 7.35 µM. 290,000 tested, 1.2% active. AID 1822;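 active = inhibition above the campaign mean inhibition over all tested compounds plus 3 SD, cut at about 28% in these data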
CR mimetic SO – yeast age-related superoxide inhibition as caloric restriction mimetic | S. cerevisiae aged cells, superoxide DHE fluorescence; stronger effect = lower value | superoxide response (% of plate mean), % at 10 µM | 330,000 tested, 0.18% active | AID 2690;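 active = superoxide response under a set limit, about three screen SD below normal, cut at about 65% in these data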;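 note: yeast aged for seven days with compound at 30 °C before DHE staining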
A3G deaminase – inhibitors of human APOBEC3G DNA deaminase | recombinant A3G, ssDNA deamination FAM/TAMRA fluorescence | inhibition, % at 20 µM | 330,000 tested, 0.28% active | AID 493012 | Q9HC16;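 active = inhibition of at least 40% at 20 µM, with no more than 30% in the related APOBEC3A deaminase screen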
Target sequence (Q9HC16 whole entry, looked up): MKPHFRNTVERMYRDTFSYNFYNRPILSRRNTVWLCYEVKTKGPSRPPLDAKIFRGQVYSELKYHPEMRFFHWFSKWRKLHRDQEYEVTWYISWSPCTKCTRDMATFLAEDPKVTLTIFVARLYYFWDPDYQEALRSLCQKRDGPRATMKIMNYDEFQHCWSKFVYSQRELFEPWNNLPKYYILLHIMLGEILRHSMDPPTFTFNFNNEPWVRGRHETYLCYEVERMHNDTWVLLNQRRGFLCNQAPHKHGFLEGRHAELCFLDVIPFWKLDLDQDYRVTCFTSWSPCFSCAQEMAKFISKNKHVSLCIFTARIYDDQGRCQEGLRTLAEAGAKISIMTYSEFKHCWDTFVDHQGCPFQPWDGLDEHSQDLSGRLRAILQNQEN
PfGluPho inh – PfG6PD (Plasmodium falciparum) enzyme inhibition; PfGluPho enzyme, NADPH resazurin-diaphorase fluorescence; inhibition, % at 20 µM; 350,000 tested, 0.78% active;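 active = inhibition reaching at least a set limit at 20 µM in the primary screen, cut at about 59% in these data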
A3A deaminase – inhibitors of human APOBEC3A DNA deaminase; AID 493011; inhibition, % at 20 µM; P31941; recombinant A3A, FAM/TAMRA ssDNA deamination fluorescence; 330,000 tested, 0.41% active;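 active = at least 40% inhibition at 20 µM here, with at most 30% in a related deaminase screen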
Target sequence (P31941 whole entry, looked up): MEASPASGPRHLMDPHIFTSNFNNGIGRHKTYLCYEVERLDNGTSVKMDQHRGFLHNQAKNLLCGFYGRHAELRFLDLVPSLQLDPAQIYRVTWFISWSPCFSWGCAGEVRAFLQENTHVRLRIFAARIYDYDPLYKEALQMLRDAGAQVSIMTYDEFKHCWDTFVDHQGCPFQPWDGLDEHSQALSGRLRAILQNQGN
Numbers stand for hits; – = inactive; · = not tested or not shown. An excerpt weighted towards active compounds, which were near 2.4% of everything screened.

SMILES	M18AAP inhibitor	CR mimetic SO	A3G deaminase	PfGluPho inh	A3A deaminase
COc1cc(/C=C2/SC(=S)N(c3c(C)n(C)n(-c4ccccc4)c3=O)C2=O)ccc1O	33	–	–	–	–
COc1cccc(OC)c1OCCN(C)C	31	–	–	–	–
CCCCNC(=S)NNC(=O)c1csc(C)c1	–	–	–	–	–
CCOC(=O)c1sc(=S)n(CC)c1NC(=O)c1ccccc1C	–	–	–	–	–
COc1ccccc1NC(=O)NCCN1CCN(c2cccc(Cl)c2)CC1	–	–	–	–	–
CCN(CC)c1ccc(C=Nc2cccnc2Cl)c(O)c1	31	–	–	–	–
CCOC(=O)Cn1c2c(c(=N)c3c1CCC3)CCCC2	–	–	–	–	–
CCC(C)NC(=O)c1ccc(NC(=O)C2=C(C)OCCS2)cc1 (stereo unspecified)	–	–	–	–	–
c1cc2c(cc1C1=NNC(=NC3CC3)SC1)OCCO2	31	–	–	–	–
O=C(O)c1cccc(N/N=C/c2cn(-c3ccccc3)nc2-c2cccs2)c1	31	–	–	–	–
CNC(=O)c1c(NC(=O)c2cccc(C)c2)sc2c1CCC2	–	–	–	–	–
CC1=CC(C)(C)NC(=S)N1c1cccc(Cl)c1	·	·	·	–	·
Cn1ccc(C(=O)Nc2sc3c(c2C(N)=O)CCCCC3)n1	38.1	–	–	–	–
CC1CN(C(=S)Nc2ccccc2C(F)(F)F)CC(C)O1 (stereo unspecified)	–	–	–	–	–
Cn1c(SCC(=O)N2CCOCC2)nnc1-c1cccc(NC(=O)c2ccccc2F)c1	–	–	–	–	–
O=C(O)CSc1cc(NS(=O)(=O)c2ccc(Br)cc2)c2ccccc2c1O	–	–	·	99.5	·
O=C(Nn1cnnc1)c1cc2c(s1)CCCC2	32	–	–	–	–
Cc1cc(C=O)c(C)n1-c1cccc(C(=O)O)c1	–	–	–	–	–
O=C(CSc1nnc(-c2ccccc2F)n1C1CC1)NCc1ccco1	·	–	–	–	–
Nc1nnc(SCc2nc3scc(-c4ccccc4)c3c(=O)[nH]2)s1	–	–	–	–	–
Cc1ccccc1Nc1nnc(SCc2cc(=O)n3ccsc3n2)s1	–	–	–	–	–
CCOC(=O)CNC(=S)n1cnc(N)n1	57	–	–	–	–
CN(C)CC1CC/C(=C\c2ccc(O)cc2)C1=O (stereo unspecified)	·	·	·	61	·
C=CCn1c(-c2cccc(OCC)c2)n[nH]c1=S	–	–	–	–	–
CCCCCCCC#Cc1ccccc1/C=N/S(=O)c1ccc(C)cc1 (stereo unspecified)	–	–	60.9	–	–
SMILES	M18AAP inhibitor	CR mimetic SO	A3G deaminase	PfGluPho inh	A3A deaminase
O=C(C[n+]1ccc(/C=N/O)cc1)N(Cc1ccccc1)Cc1ccccc1	–	–	–	–	–
O=C(CC1Sc2ncnn2C1=O)Nc1ccc(Cl)cc1 (stereo unspecified)	30	–	–	–	–
CN1c2ccccc2C(C)(C)C12C=Cc1cc(O)ccc1O2 (stereo unspecified)	30	–	–	–	–
CCN=c1scc(C)n1/N=C/c1cc(Br)c(O)c(Br)c1	30	–	–	–	–
O=C(Cc1cccs1)NNC(=S)NC(=O)c1ccc(F)c(F)c1	44	–	–	–	–
COc1ccc2nc(Cl)cc(Cl)c2c1	–	–	–	–	–
N[C@@H](C(=O)N[C@@H]1C(=O)N2C(C(=O)O)=C(Cl)CS[C@H]12)c1ccccc1	–	–	–	–	–
CCCCn1c2c(c3ccccc31)CCc1nonc1-2	–	–	–	–	–
Oc1cc(CNC2CCCCC2)c(O)cc1CNC1CCCCC1	·	·	·	81	·
CC(C)(C)C(=O)CN1C(=O)NC2(CCCc3ccccc32)C1=O (stereo unspecified)	–	–	–	–	–
O=C(Cn1cc(Cl)c([N+](=O)[O-])n1)NCCC1=CCCCC1	–	–	–	–	–
CC1=CCC(/C=N\Nc2nnc3c(n2)[nH]c2ccccc23)CC1 (stereo unspecified)	36	–	–	·	–
CCn1c(/C=C/Nc2ccccc2)[n+](CC)c2cc(Cl)c(Cl)cc21	–	–	–	–	–
COc1ccc(Cc2c3cc(OC)c(OC)cc3cc[n+]2C)cc1OC	·	–	–	–	–
O=C1NN(c2ccccc2)C(=O)/C1=C\c1ccc2c(c1)OCO2	29	–	–	–	–
CCN=c1scc(-c2ccco2)n1/N=C/c1ccc(O)cc1	–	–	–	–	–
Nc1sc2c(c1C(=O)NC1CCS(=O)(=O)C1)CCCC2 (stereo unspecified)	–	–	–	61.8	–
O=C1C2Sc3[nH]c(=O)sc3C(c3ccccc3)C2C(=O)N1c1ccccc1 (stereo unspecified)	29	–	–	–	–
N#Cc1c(NC(=O)CCC(=O)O)sc2c1CCCCC2	31	–	–	–	–
Nc1cc([N+](=O)[O-])ccc1Nc1ccc(O)cc1	–	63	–	–	–
COc1ccc(N2C(=O)CC(Nc3ccc(N4CCOCC4)cc3)C2=O)c(OC)c1 (stereo unspecified)	28	–	–	–	–
Cc1ccc(O)c(N/C=C/C(=O)c2ccc(F)cc2)c1	28	–	–	–	–
CSc1ncnc2c1ncn2CCCNCc1ccccn1	·	·	·	–	·
CCOC(=O)Cc1csc(NC(=O)Nc2cccc(OC)c2)n1	–	59	–	–	–
COc1ccc(/C=C/C(=O)NC(=S)NNC(=O)Cc2cccs2)cc1	–	58	–	–	–
SMILES	M18AAP inhibitor	CR mimetic SO	A3G deaminase	PfGluPho inh	A3A deaminase
CCOC(=O)[C@H]1[C@H]2COc3ccc(OC)cc3[C@@H]2N2C(=O)CN(C)C(=O)[C@@]12C	·	–	–	–	–
CCC(=O)NNc1nc2c(F)cccc2s1	31	–	–	–	–
O=C(NCC(c1ccco1)N1CCCC1)c1cc(S(=O)(=O)N2CCOCC2)ccc1Cl (stereo unspecified)	·	–	–	–	–
CCc1nc(SCC(=O)Nc2nnc(C(C)C)s2)n[nH]1	·	·	·	–	·
CC(=O)Nc1ccc2c(c1)Cc1ccc(Cl)cc1-2	·	·	·	–	·
Nc1nc(-c2ccccc2)ns1	·	·	·	–	·
Cc1sc(NC(=O)CCCC(=O)O)c(C#N)c1C	30	–	–	–	–
CCOc1cc(N2CCOCC2)c(OCC)cc1NC(=O)Cc1cccc2ccccc12	–	–	–	89	–
COc1ccc(NC(=S)Nc2ccc3nccnc3c2)cc1	–	–	·	–	·
COc1ccc(-c2nc3nc(C)cc(C)n3n2)cc1	–	–	–	–	–
CCN(CC)C(=O)c1sc2[nH]c(=S)n(-c3ccccc3)c(=O)c2c1C	–	–	–	–	–
CCn1c(CN2CCOCC2)nnc1SCC(=O)Nc1cccc(C)c1	–	–	–	–	–
O=S(=O)(Cc1ccccc1)NCCc1cccc(Cl)c1	–	–	–	–	–
Clc1ccccc1C=NNc1ccccn1	·	·	·	–	·
